# Data: PMC11062922 (Nature Chemical Biology, 2023)
# Where two headings read alike, the source gives them in different places.
# Experiments:
# Parameters in all cases: species or system human, MV4-11 + K-562 + COLO205 + SK-N-BE2 + OVCAR-8
# DJA1 = tested on: T1, DJA1; settings: read-out: apparent Kd, n = 1
# T1 construct: gene DNAJA1
# PRKD2 = settings: read-out: apparent Kd; compound concentrations:100 nM and 1000 nM (sheet 'Samples'); n = 1
# PRKD3 = settings: read-out: apparent Kd; compound concentrations:100 nM and 1000 nM (sheet 'Samples'); n = 1
# PIK3C3 = settings: read-out: apparent Kd; compound concentrations: 100 nM and 1000 nM (sheet 'Samples'), CATDS: 0.180657848529719; n = 1
# PIK3CA = settings: read-out: apparent Kd; compound concentrations: 100 nM and 1000 nM (sheet 'Samples'), CATDS: 0.62004014167069399; n = 1
# STK16 = settings: read-out: apparent Kd; compound concentrations: 100 nM and 1000 nM (sheet 'Samples'), CATDS: 0.16232458546683101; n = 1
# STK4 = settings: read-out: apparent Kd; compound concentrations: 100 nM and 1000 nM (sheet 'Samples'), CATDS: 0.1689879657386; n = 1
# EGFR = settings: read-out: apparent Kd; compound concentrations: 100 nM and 1000 nM (sheet 'Samples'), CATDS: 1; n = 1
# DDR1 = settings: read-out: apparent Kd, n = 1
# MAPK10 = settings: read-out: apparent Kd, n = 1
# MAPK11 = settings: read-out: apparent Kd, n = 1
# MAPK14 = settings: read-out: apparent Kd, n = 1
# MAPK8 = settings: read-out: apparent Kd, n = 1
# MAPK9 = settings: read-out: apparent Kd, n = 1
# MAPKAPK2 = settings: read-out: apparent Kd; compound concentrations: 100 nM and 1000 nM (sheet 'Samples'), CATDS: 0.38284273517915801; n = 1
# NLK = settings: read-out: apparent Kd; compound concentrations: 100 nM and 1000 nM (sheet 'Samples'), CATDS: 7.8409581021953403E-2; n = 1
# PIP4K2C = settings: read-out: apparent Kd, n = 1
# DYRK1A = settings: read-out: apparent Kd, n = 1
# DDR2 = settings: read-out: apparent Kd; compound concentrations:100 nM and 1000 nM (sheet 'Samples'); n = 1
# PDGFRB = settings: read-out: apparent Kd; compound concentrations:100 nM and 1000 nM (sheet 'Samples'); n = 1
# EIF2AK1 = settings: read-out: apparent Kd; compound concentrations:100 nM and 1000 nM (sheet 'Samples'); n = 1
# IRAK3 = settings: read-out: apparent Kd; compound concentrations:100 nM and 1000 nM (sheet 'Samples'); n = 1
# OPA1 = settings: read-out: apparent Kd; compound concentrations:100 nM and 1000 nM (sheet 'Samples'); n = 1
# PIK3CD = settings: read-out: apparent Kd; compound concentrations:100 nM and 1000 nM (sheet 'Samples'); n = 1
# DHCR24 = settings: read-out: apparent Kd; compound concentrations: 100 nM and 1000 nM (sheet 'Samples'), CATDS: 0.15237648069571999; n = 1
# NQO1 = settings: read-out: apparent Kd; compound concentrations: 100 nM and 1000 nM (sheet 'Samples'), CATDS: 0.149856517044136; n = 1
# PLK1 = settings: read-out: apparent Kd; compound concentrations: 100 nM and 1000 nM (sheet 'Samples'), CATDS: 0.13672731586716499; n = 1
# RIPK2 = settings: read-out: apparent Kd; compound concentrations: 100 nM and 1000 nM (sheet 'Samples'), CATDS: 0.97549436112996002; n = 1
# RIPK3 = settings: read-out: apparent Kd; compound concentrations: 100 nM and 1000 nM (sheet 'Samples'), CATDS: 0.14106558052959201; n = 1
# TP53RK = settings: read-out: apparent Kd; compound concentrations: 100 nM and 1000 nM (sheet 'Samples'), CATDS: 0.13630649736476699; n = 1
# [1] = compound concentrations: 100 nM and 1000 nM (sheet 'Samples'), CATDS: 1
# [2] = compound concentrations:100 nM and 1000 nM (sheet 'Samples')
compound,measurement,setting,value
Cl.Oc1ccc(-c2nc(-c3ccccc3)[nH]c2-c2ccncc2)cc1 [SB-428218-A],potency estimated from few doses,DJA1; [1],108 nM
Cc1cccc(-c2nc(Nc3ccc4ncsc4c3)c3ccccc3n2)n1 [GW867588X],potency estimated from few doses,DJA1; [2],134 nM
same,potency estimated from few doses,PRKD2,37.5 nM
same,potency estimated from few doses,PRKD3,74.8 nM
COc1ccc(NC(=O)c2ccoc2)cc1-c1ccc(C(=O)NCC2CC2)cc1 [GW810437X],potency estimated from few doses,"DJA1; compound concentrations: 100 nM and 1000 nM (sheet 'Samples'), CATDS: 0.17319621372560801",1720 nM
same,potency estimated from few doses,PIK3C3,1530 nM
same,potency estimated from few doses,PIK3CA,147 nM
same,potency estimated from few doses,STK16,2060 nM
same,potency estimated from few doses,STK4,1830 nM
O=C(O)C(F)(F)F.O=C(O[C@H]1CN[C@H](C#Cc2cc3ncnc(Nc4ccc5c(ccn5Cc5cc(F)ccc5F)c4)c3s2)C1)N1CCOCC1 [GSK259178A],potency estimated from few doses,EGFR,277 nM
COc1cccc(NC(=O)NC2CCN(c3ccnc(Nc4ccc(F)cc4)n3)C2)c1 (centres unmarked) [GSK1379721A],potency estimated from few doses,DJA1; [1],1340 nM
CS(=O)(=O)CCN(CC#N)Cc1ccc(-c2ccc3ncnc(Nc4ccc(OCc5cccc(F)c5)c(Cl)c4)c3c2)o1 [GW616030X],potency estimated from few doses,EGFR,244 nM
CS(=O)(=O)N1CCC(n2c(=O)c(Oc3ccc(F)cc3F)cc3cnc(NC4CCOCC4)nc32)CC1 [RO5045977-000],potency estimated from few doses,"DDR1; compound concentrations: 100 nM and 1000 nM (sheet 'Samples'), CATDS: 6.1893327663863601E-2",1480 nM
same,potency estimated from few doses,"MAPK10; compound concentrations: 100 nM and 1000 nM (sheet 'Samples'), CATDS: 0.12322586321359499",47.7 nM
same,potency estimated from few doses,"MAPK11; compound concentrations: 100 nM and 1000 nM (sheet 'Samples'), CATDS: 9.0776517139408097E-2",131 nM
same,potency estimated from few doses,"MAPK14; compound concentrations: 100 nM and 1000 nM (sheet 'Samples'), CATDS: 0.53727809259194403",1.11 nM
same,potency estimated from few doses,"MAPK8; compound concentrations: 100 nM and 1000 nM (sheet 'Samples'), CATDS: 8.8413103607242097E-2",145 nM
same,potency estimated from few doses,"MAPK9; compound concentrations: 100 nM and 1000 nM (sheet 'Samples'), CATDS: 0.12213676583314199",48.9 nM
same,potency estimated from few doses,MAPKAPK2,2.09 nM
same,potency estimated from few doses,NLK,247 nM
same,potency estimated from few doses,"PIP4K2C; compound concentrations: 100 nM and 1000 nM (sheet 'Samples'), CATDS: 0.11127151307282",65.2 nM
C[C@H](CS(C)(=O)=O)Nc1ncc2cc(Oc3ccc(F)cc3F)c(=O)n(C)c2n1 [RO5043312-000],potency estimated from few doses,"DYRK1A; compound concentrations: 100 nM and 1000 nM (sheet 'Samples'), CATDS: 0.12801866170396201",1960 nM
same,potency estimated from few doses,"MAPK10; compound concentrations: 100 nM and 1000 nM (sheet 'Samples'), CATDS: 0.199019247687024",398 nM
same,potency estimated from few doses,"MAPK11; compound concentrations: 100 nM and 1000 nM (sheet 'Samples'), CATDS: 0.17455940008728901",583 nM
same,potency estimated from few doses,"MAPK14; compound concentrations: 100 nM and 1000 nM (sheet 'Samples'), CATDS: 0.87257547022931203",10.8 nM
same,potency estimated from few doses,"MAPK9; compound concentrations: 100 nM and 1000 nM (sheet 'Samples'), CATDS: 0.189062450586059",460 nM
O=c1c(Oc2ccc(F)cc2F)cc2cnc(NC3CCOCC3)nc2n1CCCO [RO4442245-000],potency estimated from few doses,DDR1; [2],1080 nM
same,potency estimated from few doses,MAPK10; [2],42.5 nM
same,potency estimated from few doses,MAPK11; [2],13.4 nM
same,potency estimated from few doses,MAPK14; [2],0.149 nM
same,potency estimated from few doses,MAPK8; [2],54.7 nM
same,potency estimated from few doses,MAPK9; [2],15.9 nM
same,potency estimated from few doses,PIP4K2C; [2],611 nM
O=C(Nc1ccccc1)Nc1cccc(Oc2ccc3nccn3n2)c1 [TPKI-39],potency estimated from few doses,DDR2,732 nM
same,potency estimated from few doses,PDGFRB,853 nM
COc1ccc(-c2oc3ncnc(N)c3c2-c2ccc(OC)cc2)cc1 [SB-589132],potency estimated from few doses,DYRK1A; [2],1950 nM
same,potency estimated from few doses,EIF2AK1,2270 nM
same,potency estimated from few doses,IRAK3,1120 nM
same,potency estimated from few doses,OPA1,1860 nM
same,potency estimated from few doses,PIK3CD,151 nM
CCNC(=O)O[C@H]1CN[C@H](C#Cc2cc3ncnc(Nc4ccc(OCc5cccc(F)c5)c(Cl)c4)c3s2)C1 [GSK192082A],potency estimated from few doses,EGFR,177 nM
CC(C)(C)S(=O)(=O)c1ccc2nccc(Nc3n[nH]c4ccc(F)cc34)c2c1 [GSK583],potency estimated from few doses,DHCR24,1410 nM
same,potency estimated from few doses,NQO1,1480 nM
same,potency estimated from few doses,PLK1,1910 nM
same,potency estimated from few doses,RIPK2,4.2 nM
same,potency estimated from few doses,RIPK3,1750 nM
same,potency estimated from few doses,TP53RK,1930 nM
